Screening results (PubChem BioAssay)
The entries come from a sample that favours hits as a whole.
Pf Dd2 inh: Plasmodium falciparum Dd2 growth inhibition. P. falciparum Dd2 growth, SYBR Green, 72 h. Potency, µM (doses to about 28.9 µM), inactives show at the highest dose activity, negative = inhibition, actives largely listed as inhibitors. actives 4.3% (n = 120,000). AID 1347417; active means well fitted inhibition curve with a large enough effect;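 further: plate controls were DMSO vehicle for no effect and reference drug for full effect; nearly all actives have a fitted effect of over 65% in size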
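Readout: SYBR Green fluorescence, 485 nm excitation, 535 nm emission, after ~16 h lysis at 37C. Before that, Dd2-infected red cells (2.5% hematocrit) grew 72 h with compound, 29 uM top final concentration.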
* marks the source's active call; other numbers are inactive results; i = inactive; [ ] = dose if it differs, or a comment. Potency means the concentration at half of the fitted maximal effect.

SMILES	Pf Dd2 inh
COCC(=O)N1c2ccccc2CC1c1noc(C(C)C)n1 (configuration not stated)	-2%
Cc1ccc(NC(=O)Nc2ccccc2)c(=O)n1CC(=O)NCC1CCCO1 (configuration not stated)	-13%
O=C([C@H]1O[C@H](CCN2CCN(c3ccccc3)CC2)CC[C@@H]1O)N1CCOCC1	2%[44.1 µM]
CN(CC(O)COc1cccc(CNCCc2ccc(F)cc2)c1)C1CCCCC1 (configuration not stated)	4µM*
C[C@@H](NC(=O)C1=C[C@@H](NC(=O)CC(C)(C)C)[C@@H](O)[C@H](O)C1)C(N)=O	25%[44.1 µM]
COc1ccc(-c2cc3ccc(O)c(CN4CCC(C)CC4)c3oc2=O)cc1	2.2µM*
COc1ccc(CNC(=O)Cn2c(=O)oc3cc(S(=O)(=O)N4CCC(C)CC4)ccc32)cc1	-29%
COC(=O)Cn1c(SCCOc2ccccc2Cl)nc2ccccc21	22%
CCc1nc2c(c(-c3ccc(OC)cc3)n1)CN(C(=O)c1ccc(C(F)(F)F)cc1)CC2	7%
CC(C)NC(=O)NC[C@H]1COCc2nc3cc(C(F)(F)F)ccc3n21	-20%[44.1 µM]
CCOCCn1c(=O)[nH]c2cc(C(=O)NCc3noc(CC)n3)ccc21	5%
O=C(NCc1ccc(Cl)cc1)c1cc(S(=O)(=O)N2CCCCC2)c[nH]1	11µM*
O=C(COc1ccccc1)Nc1ccc([C@@H](O)[C@H]2COCC(=O)N2CCCc2ccccc2)cc1	7.9µM*
Cn1nccc1C(=O)NC1CCN(c2cc(-c3ccccc3)[nH]n2)CC1	i
O=C(c1ccoc1)N1CCC2(CC1)CC(Cc1ccccc1)CCO2 (configuration not stated)	-23%
O=C(CCCc1ccccc1)N1CCN(c2cc(-c3ccccc3)[nH]n2)CC1	i
CC(C)c1ccc(CC(=O)N2CCCc3ncc(C(=O)NCc4cccc(F)c4)cc32)cc1	i
CC1CCN(S(=O)(=O)c2ccc3nc(-c4cccnc4)cc(C(=O)NCCCOC(C)C)c3c2)CC1	i
Cc1cc(C)cc(-n2c(-c3ccccc3)c(C)n3c4c(=O)n(C)c(=O)n(C)c4nc23)c1	21%
CN(Cc1ccccc1)C(=O)CCNc1c(-c2cccc(F)c2)nc2cnccn12	-8%
CCOc1ccc(CC(=O)N2CCC(n3cc(-c4nc(C(C)C)no4)nn3)C2)cc1 (configuration not stated)	i
CCC(O)c1nc2ccccc2n1Cc1cccc(Cl)c1 (configuration not stated)	-23%
CC(C)(C)CC(=O)N1CCN2C(=O)c3cc(-c4ccc(Cl)cc4)ccc3NC(=O)[C@H]2C1	-22%
Cc1noc(-c2ccc(C(C)(C)C)cc2)c1C(=O)NCc1ccc(Cl)cc1	i
COc1ccc(S(=O)(=O)N2CCC3(CC2)CC(OCC2CC2)CCO3)cc1 (configuration not stated)	3.5µM*
SMILES	Pf Dd2 inh
O=C1CC2(CCN(C(=O)c3ccc(CSc4ccccc4)o3)C2)C(=O)N1 (configuration not stated)	-24%
Cc1c(C)n(Cc2ccc(F)cc2)c2ccc(C(=O)NCc3ccco3)cc12	3.5µM*
Cc1ccc(C2=NC3(CCN(C(=O)c4ccc[nH]4)CC3)ON2)cc1	-56%
CCN(c1ccccc1)c1nnc(NC(=O)Nc2cccc(C(F)(F)F)c2)s1	-6%
COc1ccc2nc(C[C@@H]3C[C@@H](C(C)C)[C@H](CNCc4ccc(NC(C)=O)cc4)C=C3C)[nH]c2c1	i
O=C(Nc1cccc(O)c1)c1cc(-c2ccccc2F)no1	-13%
O=C(c1ccn(C(F)F)n1)N1CCc2nc(-c3ccc(Cl)cc3)[nH]c2C1	13µM*
COc1ccc(-c2noc(-c3nc(C(C)C)no3)n2)cc1OC	i
Cc1cc(C)n2ncc(CN3CCn4nc(C(C)O)cc4C3)c2n1 (configuration not stated)	2%
CCNC(=O)N1CCc2c(c(-c3nncn3-c3ccccc3)nn2C)C1	8%
O=C(CCn1ccc(=O)[nH]c1=O)NC1CCCN(CCCc2ccccc2)C1 (configuration not stated)	-10%
COc1ccc(C(=O)Nc2ccc(S(=O)(=O)N(Cc3ccccc3)c3ccccc3)cc2)cc1	87%
COc1ccc(C2Cn3nnc(-c4noc(CCc5ccccc5)n4)c3CO2)cc1 (configuration not stated)	i
O=C(NCc1cccs1)C1CCN(c2nc3ncccc3o2)CC1	-22%[44.1 µM]
COc1cccc(CN2C[C@@H](CO)[C@H](NC(=O)C3CCC3)C2)n1	-23%
Cc1ccc(CNC(=O)CSc2ccc(-c3sc(-c4ccccc4)nc3C)nn2)cc1	-4%
CC(=O)N1CCC(N2CC[C@H](c3nnc(-c4ccco4)o3)C2)CC1	-25%[44.1 µM]
CNCC(=O)N1CCN(Cc2nc(C3CC3)no2)CC(O)C1 (configuration not stated)	-11%
Cc1nc([C@H]2CCN(Cc3ccc(C)o3)C[C@H]2NC(=O)C2CCOCC2)n[nH]1	-20%
COc1ccc(OC)c(CN2CC(Oc3ccccc3C(=O)NCc3ccccc3)C2)c1	1.8µM*
CC(=O)Nc1ccc(NC(=O)CN2C(=O)NC(c3ccccc3Cl)C3=C2COC3=O)cc1 (configuration not stated)	-20%
COc1ccc(-c2cc(N3CCCN(C(=O)c4ccccc4)CC3)n[nH]2)cc1	-1%
O=C(CC1CCCCC1)N1CCC(c2noc(COc3ccc(F)cc3)n2)CC1	-9%
Cc1noc(-c2ccccc2Cl)c1C(=O)N1CCC(Cc2ccccc2)CC1	-23%
O=C(CSc1nc2c([nH]c3ccccc32)c(=O)n1-c1ccc(F)cc1)N1CCCCC1	17%
SMILES	Pf Dd2 inh
CCOCc1cc(CN2CCN(c3cccc(C(F)(F)F)c3)CC2)c(O)c2ncccc12	2.8µM*
COCC1CN(C(C)=O)CC12CCN(S(=O)(=O)c1cc(C)ccc1C)CC2 (configuration not stated)	-21%
CCOC(=O)C1(Cc2cccc(OC)c2)CCNCC1	5µM*
Cc1ccc(CN2CCCOCCNC(=O)[C@@H]3CCCC[C@@H]32)s1	5µM*
COc1cccc(C2Cn3nnc(-c4nc(-c5ccc(Cl)cc5)no4)c3CO2)c1 (configuration not stated)	i
COc1ccc2c(CNCc3cccs3)c(C(=O)O)n(Cc3ccc(C)cc3)c2c1	-6%
Cc1ccccc1Nc1cc2c(nc1-c1ccccc1)nc(C(=O)NCCN(C)C)n2C	7.9µM*
COc1ccc(C(=O)N2[C@@H]3CC[C@H]2CC(NC(=O)c2cnc(C)cn2)C3)cc1OC (some centres not stated)	i
COc1ccccc1N1CCCc2ncc(C(=O)Nc3cccc(F)c3)cc21	-30%[44.1 µM]
COc1ccc(C(=O)N2CCCC(c3nn(-c4ccccc4)c(=O)[nH]3)C2)cc1 (configuration not stated)	i
COc1ccc(CN2CCC3(CC(C)=NO3)C2)cc1 (configuration not stated)	-12%[44.1 µM]
COc1cc2nc(NCCc3cccc(C)c3)n3nc(-c4ccccc4)nc3c2cc1OC	0.5µM*
O=C1CCN(C(=O)CCCc2c[nH]c3ccccc23)CCCOCCN1	-21%
Cc1ccc(C(=O)NCC(=O)N2CCCCCCNC(=O)CC2c2ccccc2)s1 (configuration not stated)	12%
COc1ccc(OC)c(NC(=O)c2oc3c(c2C)-c2nn(Cc4ccc(Cl)cc4)cc2CC3)c1	10µM*
